The source of these data is PubChem BioAssay (NCATS).

Records with an inconclusive call do not appear. A call without a number means that no potency is given here. Active and inactive are the calls of the source. Calls come from the whole dose curve; as a rule, active = well fitted inhibition curve with a large enough effect; inconclusive = small, poorly fitted or top-dose-only effect; inactive = no such curve, though single readings can be large or run the other way.
Potency is the fitted concentration of half-maximal effect.

Rap guanine nucleotide exchange factor 4 (Homo sapiens), sequence (Q8WZA2 whole entry, looked up): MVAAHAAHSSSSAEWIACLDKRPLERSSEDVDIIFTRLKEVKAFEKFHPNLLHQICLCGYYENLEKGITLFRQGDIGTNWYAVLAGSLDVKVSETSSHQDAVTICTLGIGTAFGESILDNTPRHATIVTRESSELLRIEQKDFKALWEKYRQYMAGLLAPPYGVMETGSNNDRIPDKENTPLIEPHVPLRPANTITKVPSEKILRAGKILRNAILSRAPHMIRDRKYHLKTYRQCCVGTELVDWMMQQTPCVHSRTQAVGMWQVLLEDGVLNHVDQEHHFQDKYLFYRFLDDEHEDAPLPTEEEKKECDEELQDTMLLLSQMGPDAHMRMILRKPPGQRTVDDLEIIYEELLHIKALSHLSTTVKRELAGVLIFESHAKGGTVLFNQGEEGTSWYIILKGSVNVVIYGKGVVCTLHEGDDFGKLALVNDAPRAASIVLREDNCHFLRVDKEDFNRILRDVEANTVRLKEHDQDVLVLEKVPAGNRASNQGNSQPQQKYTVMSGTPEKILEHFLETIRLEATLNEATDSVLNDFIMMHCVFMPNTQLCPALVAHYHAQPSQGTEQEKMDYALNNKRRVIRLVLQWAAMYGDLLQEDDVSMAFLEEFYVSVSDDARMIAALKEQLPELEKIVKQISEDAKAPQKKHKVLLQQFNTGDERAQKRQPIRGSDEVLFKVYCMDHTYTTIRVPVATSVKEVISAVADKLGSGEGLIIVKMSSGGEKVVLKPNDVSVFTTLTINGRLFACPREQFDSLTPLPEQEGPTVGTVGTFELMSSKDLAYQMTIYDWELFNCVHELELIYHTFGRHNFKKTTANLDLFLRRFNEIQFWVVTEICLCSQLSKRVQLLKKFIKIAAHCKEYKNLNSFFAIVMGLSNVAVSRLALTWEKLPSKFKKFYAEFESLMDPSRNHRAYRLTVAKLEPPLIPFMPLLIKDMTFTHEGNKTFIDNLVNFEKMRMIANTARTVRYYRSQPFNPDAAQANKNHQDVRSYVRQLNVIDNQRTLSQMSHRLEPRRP

This assay addresses Rap guanine nucleotide exchange factor 4 (Homo sapiens) (UniProt Q8WZA2). The assay is described as follows: Confirmatory qHTS for antagonist of cAMP-regulated guanine nucleotide exchange factor 4 (EPAC2) (AID 1645885). Note: nearly all actives have a fitted effect of over 25% in size. The settings on record: EPAC2 Rap1B-BODIPY-GDP exchange fluorescence, biochemical; series mostly up to 12.7 µM. For orientation: Quantitative high-throughput screening tests each substance at several concentrations.
On to `Cc1ccc2cccc(OC(=O)c3c(F)cccc3Cl)c2n1`, for which the Potency entry was “inactive”.

For the compound `COc1ccc(/C(O)=C/c2nc3ccccc3n(-c3ccccc3)c2=O)cc1`, the Potency is 75.7 µM (active).

As for `Oc1c(C(c2ccccc2)N2CCN(c3ccccc3)CC2)sc2nc(-c3ccco3)nn12` (stereo unspecified), the Potency result is “inactive”. Consider `COc1ccc(C(=O)/C=C/c2ccc(N(C)C)cc2)c(OC)c1`, for which the Potency entry was “inactive”. With `CC1CCN(c2ccc3c(c2)S(=O)(=O)c2cccc(C(=O)NCc4cccc(F)c4)c2C3=O)CC1` the entry was “inactive”. With `CCN(CC)c1ccc2cc(C(N)=O)c(=N)oc2c1` the entry was “inactive”. With `CCOc1cc(/C=N/NC(=O)c2ccc(-c3csc(Nc4ccc(C)cc4)n3)cc2)ccc1OCC(=O)O` the entry was “inactive”; with `Cc1cccc(NCc2cccc3ccccc23)n1`, “inactive”. In the case of `CCN(C(=O)CN1CCN(c2ccccc2O)CC1)c1c(N)n(Cc2ccccc2)c(=O)[nH]c1=O`, the Potency result is “inactive”.

Turning to `CN(C)c1ccc(C(=O)/C=C/c2ccc(Br)cc2)cc1`, the Potency result is “inactive”. With `CCOc1ccc(NC(=O)/C(C#N)=C/c2ccc(N3CCCC3)c(C)c2)cc1` the entry was “inactive”; with `CCOc1ccc(CCN2C(=O)C(=O)N([C@@H](CC(C)C)CN3CCC[C@@H]3CN3C(=O)C(=O)NC[C@@H]3Cc3ccccc3)C[C@@H]2CC(C)C)cc1`, 0.0953 µM (active); with `C=CCN1C(=O)c2cccc3c(N4CCCCC4)ccc(c23)C1=O`, “inactive”. Under `COc1cccc(-n2c(SCC(=O)Nc3ccc(F)cc3F)nc3c([nH]c4ccccc43)c2=O)c1` stands “inactive”; under `COC(=O)c1cc2sc(Cl)cc2n1Cc1cc(C)ccc1C`, “inactive”. As to `COc1ccccc1C(=O)NNC(=O)CCCN1C(=O)/C(=C/c2cccs2)SC1=S`, the Potency entry was “inactive”.
